About 540 (0.36%) of roughly 150,000 compounds showed an effect of 50% or more. Many of the other results were omitted from the sample, so strong results are more common in it than they were.
What follows are compounds tested on Plasmodium falciparum (assay: Primary screen in NF54 nanoGlo assay, in single point, at 2uM, 72h; a lower Z score goes with more inhibition). Conditions: timepoint 72 hour.
Format: functional, Erythrocyte

First: Cc1cccc(OCC(=O)Nc2cc(-c3noc(C)n3)sc2C)c1
Second: CN(C)c1nc2cc(NC(=O)Cc3noc4ccccc34)ccc2o1
The “% Inhibition” value of the first is higher: -14% for the first, -15% for the second.

Compared with `Cc1ccc(-n2cnc3c2CCN(C(=O)C(=O)Nc2c4c(nn2C)CCCC4)C3)cc1`, `Cc1nn(C(F)F)cc1-c1ccc(C(=O)N[C@H]2CCCC[C@@H]2O)cc1` is higher in “% Inhibition” value: -13% for the first, 1% for the second.

Going from `C[C@H]1Cc2ccccc2N1C(=O)Cn1cc(-c2ccn(C)n2)nn1` to `O=C(c1cccc(-n2cnnn2)c1)N1CCn2c1nc1ccccc12`, the “% Inhibition” value falls from 6% to 2%.

First: COC(=O)CC(C)NC(=O)CC(C)NC(=O)C1CCCC1 (configuration not stated)
Second: Cn1ccc(-c2nnc(NC(=O)C3CCCCC3)o2)n1
The “% Inhibition” value of the first is higher: -9% for the first, -10% for the second.

Going from `CC1=CC(=[N+](CCO)CCO)C=C/C1=C(\c1ccc(N(CCO)CCO)cc1C)c1ccccc1Cl` to `OCCN(CCO)c1ccc(C(c2ccccc2Cl)c2ccc(N(CCO)CCO)cc2Cl)c(Cl)c1`, the “% Inhibition” value falls from 86% to -9%.

Compared with `OCCN(CCO)c1ccc2ccccc2c1`, `O=C(COc1ccc(Br)cc1)N1CCN(S(=O)(=O)c2ccc3ccccc3c2)CC1` is lower in “% Inhibition” value: 7% for the first, -3% for the second.

First: COc1cccc(C(=O)N2CCC([C@]3(CCC(C)C)NC(=O)N(CCN(C)C)C3=O)CC2)c1OC
Second: CC(C)c1nnc(C2CCN(C(=O)c3c[nH]c4ccccc34)CC2)o1
The “% Inhibition” value of the first is lower: -8% for the first, 11% for the second.

First: O=C(Cc1ccc(F)cc1Cl)N[C@@H](Cc1ccncc1)C1CC(O)C1 (some centres not stated)
Second: O=C(NC[C@H]1OC[C@@H](NCc2cccnc2)[C@@H]1O)c1ccc(F)cc1
The “% Inhibition” value of the first is higher: -6% for the first, -7% for the second.

Compared with `N#Cc1cccc(CN2Cc3nc[nH]c3C[C@H]2C(=O)NCc2ccco2)c1`, `CCn1c(CCc2cccc(NC(=O)Nc3ccccc3)c2)nc2ccccc21` is higher in “% Inhibition” value: -5% for the first, 1% for the second.

First: Nc1c(S(=O)(=O)c2ccc(Cl)cc2)c2nc3ccccc3nc2n1Cc1ccc(F)cc1
Second: Nc1c(-c2nc3ccccc3[nH]2)c2nc3ccccc3nc2n1Cc1ccccc1F
The “% Inhibition” value of the first is lower: -2% for the first, 78% for the second.

Compared with `CCn1c(N)c(-c2nc3ccccc3[nH]2)c(=O)c2ccccc21`, `O=C(c1ccc2c(c1)OCO2)N1CCn2c1nc1ccccc12` is higher in “% Inhibition” value: -1% for the first, 72% for the second.

Going from `Cn1cnnc1CNC[C@H](O)c1ccc(Cl)cc1` to `CC(C)CC[C@@H](CCNCc1ccccn1)c1ccc(Cl)cc1`, the “% Inhibition” value rises from -8% to 25%.

Going from `CN(C)CCNS(=O)(=O)c1c[nH]c2c(Br)cccc12` to `COc1ccc(Cl)cc1CNCCN(C)C`, the “% Inhibition” value falls from 31% to -7%.

Going from `Cc1ccc2nc(CN3CCS(=O)(=O)C(C)C3C)cn2c1` (configuration not stated) to `Cc1cccc2ncc(C(=O)N[C@@]34COC[C@@H]3C4)n12`, the “% Inhibition” value rises from -13% to -12%.

First: COCCCNC(=O)c1cc(Br)ccc1Br
Second: CN1CCC(NCCOCc2ccc(Cl)cc2Cl)CC1
The “% Inhibition” value of the first is lower: -3% for the first, 0% for the second.

Compared with `COc1cc2c(cc1OC)CN(C(=O)c1ccc(N3CCOCC3)nc1)CC2`, `O=C(c1cncc(N2CCOCC2)c1)N1CCn2c1nc1ccccc12` is lower in “% Inhibition” value: 2% for the first, -9% for the second.

Going from `Cc1cc2[nH]c(=O)[nH]c2cc1S(=O)(=O)NC1CCCCC1` to `O=c1[nH]c2cc(Cl)c(S(=O)(=O)Cl)cc2[nH]1`, the “% Inhibition” value rises from -5% to 69%.

First: O=c1[nH]c2cc(Br)c(S(=O)(=O)Nc3cccnc3)cc2[nH]1
Second: O=C(NCCc1cn2c(n1)CCCC2)c1cccnc1
The “% Inhibition” value of the first is higher: 3% for the first, -1% for the second.

Going from `CN1C(=O)C2(CCN(C(=O)CN3C(=O)OC(C)(C)C3=O)CC2)c2ccccc21` to `Cc1c([C@@H](NCC(=O)N2CCC(C(N)=O)CC2)C(C)C)oc2ccccc12`, the “% Inhibition” value falls from -7% to -13%.

Compared with `O=C(CN(CC1CCCO1)C(=O)C1CC1(Cl)Cl)N1CCCC1` (configuration not stated), `CC(C)n1ccnc1CN1CCC[C@@](O)(CNC(=O)N2CCCCC2)CC1` is higher in “% Inhibition” value: -19% for the first, -5% for the second.

Compared with `Cc1cnc(C(=O)NC2CCCCCCC2)cn1`, `Cc1cc(C)c(C(=O)NCC#C[C@@H]2CCCCO2)c(C)n1` is lower in “% Inhibition” value: 18% for the first, -23% for the second.

Going from `O=C(CC1CCC(F)(F)CC1)Nc1ccc2c(c1F)CCNC2` to `COc1ccc2nc(O)c(C(=O)Nc3ccc4c(c3F)CCNC4)cc2c1`, the “% Inhibition” value rises from -13% to 99%.

First: COc1ccc2nc(O)c(CCC(=O)N3CCCC3)cc2c1
Second: CC(C)CC[C@@H](CCN1CCCC1)c1ccc(OC(C)C)cc1
The “% Inhibition” value of the first is lower: -20% for the first, 2% for the second.

First: CC(Cc1ccccc1Cl)C(=O)NC1CCN(C(=O)Nc2ccccc2)C1 (configuration not stated)
Second: CN1CCC(NCC[C@@H](Cc2ccccc2Cl)c2ccc(Cl)cc2)CC1
The “% Inhibition” value of the first is lower: -1% for the first, 72% for the second.

First: CC(C)CCn1ccc(NC2CCN(C)CC2)n1
Second: CC(C)CC[C@@H](CCNC1CCN(C)CC1)c1ccc(Cl)cc1
The “% Inhibition” value of the first is lower: -15% for the first, 63% for the second.

Going from `CC(C)CC[C@@H](CCNCCN(C)C)c1ccc(Cl)cc1` to `Cc1c([C@@H](NCc2ncccc2O)C(C)C)oc2ccccc12`, the “% Inhibition” value rises from 90% to 97%.

Going from `Cc1c(F)cccc1C(=O)N(C)Cc1cc(C2CC2)on1` to `CC1(C(=O)Nc2n[nH]c3cc(F)ccc23)CC2CCC1O2` (configuration not stated), the “% Inhibition” value falls from 1% to -7%.

Compared with `CCC1CN(C(=O)NCc2cc(OC)no2)CC(C)O1` (configuration not stated), `Cc1c([C@H](C)NCc2cncnc2)oc2ccccc12` is lower in “% Inhibition” value: -11% for the first, -15% for the second.

Going from `Cc1cccc(OCC(=O)Nc2cc(-c3noc(C)n3)sc2C)c1` to `CN(C)c1nc2cc(NC(=O)Cc3noc4ccccc34)ccc2o1`, the Z score rises from 2.32 to 2.38.

Compared with `Cc1ccc(-n2cnc3c2CCN(C(=O)C(=O)Nc2c4c(nn2C)CCCC4)C3)cc1`, `Cc1nn(C(F)F)cc1-c1ccc(C(=O)N[C@H]2CCCC[C@@H]2O)cc1` is lower in Z score: 1.99 for the first, -0.28 for the second.

Going from `C[C@H]1Cc2ccccc2N1C(=O)Cn1cc(-c2ccn(C)n2)nn1` to `O=C(c1cccc(-n2cnnn2)c1)N1CCn2c1nc1ccccc12`, the Z score rises from -0.77 to -0.23.

Going from `COC(=O)CC(C)NC(=O)CC(C)NC(=O)C1CCCC1` (configuration not stated) to `Cn1ccc(-c2nnc(NC(=O)C3CCCCC3)o2)n1`, the Z score rises from 1.14 to 1.57.

First: CC1=CC(=[N+](CCO)CCO)C=C/C1=C(\c1ccc(N(CCO)CCO)cc1C)c1ccccc1Cl
Second: OCCN(CCO)c1ccc(C(c2ccccc2Cl)c2ccc(N(CCO)CCO)cc2Cl)c(Cl)c1
The Z score of the first is lower: -10.15 for the first, 1.44 for the second.

Going from `OCCN(CCO)c1ccc2ccccc2c1` to `O=C(COc1ccc(Br)cc1)N1CCN(S(=O)(=O)c2ccc3ccccc3c2)CC1`, the Z score rises from -0.86 to 0.36.

Compared with `COc1cccc(C(=O)N2CCC([C@]3(CCC(C)C)NC(=O)N(CCN(C)C)C3=O)CC2)c1OC`, `CC(C)c1nnc(C2CCN(C(=O)c3c[nH]c4ccccc34)CC2)o1` is lower in Z score: 1.37 for the first, -1.46 for the second.

Compared with `O=C(Cc1ccc(F)cc1Cl)N[C@@H](Cc1ccncc1)C1CC(O)C1` (some centres not stated), `O=C(NC[C@H]1OC[C@@H](NCc2cccnc2)[C@@H]1O)c1ccc(F)cc1` is lower in Z score: 1.08 for the first, 0.99 for the second.

Compared with `N#Cc1cccc(CN2Cc3nc[nH]c3C[C@H]2C(=O)NCc2ccco2)c1`, `CCn1c(CCc2cccc(NC(=O)Nc3ccccc3)c2)nc2ccccc21` is lower in Z score: 0.75 for the first, -0.11 for the second.

Compared with `Nc1c(S(=O)(=O)c2ccc(Cl)cc2)c2nc3ccccc3nc2n1Cc1ccc(F)cc1`, `Nc1c(-c2nc3ccccc3[nH]2)c2nc3ccccc3nc2n1Cc1ccccc1F` is lower in Z score: 0.21 for the first, -5.76 for the second.

First: CCn1c(N)c(-c2nc3ccccc3[nH]2)c(=O)c2ccccc21
Second: O=C(c1ccc2c(c1)OCO2)N1CCn2c1nc1ccccc12
The Z score of the first is higher: 0.15 for the first, -0.31 for the second.

Compared with `Cn1cnnc1CNC[C@H](O)c1ccc(Cl)cc1`, `CC(C)CC[C@@H](CCNCc1ccccn1)c1ccc(Cl)cc1` is lower in Z score: 1.54 for the first, -3.14 for the second.

Compared with `CN(C)CCNS(=O)(=O)c1c[nH]c2c(Br)cccc12`, `COc1ccc(Cl)cc1CNCCN(C)C` is higher in Z score: -3.96 for the first, 0.59 for the second.

Compared with `Cc1ccc2nc(CN3CCS(=O)(=O)C(C)C3C)cn2c1` (configuration not stated), `Cc1cccc2ncc(C(=O)N[C@@]34COC[C@@H]3C4)n12` is higher in Z score: 1.17 for the first, 1.31 for the second.

First: COCCCNC(=O)c1cc(Br)ccc1Br
Second: CN1CCC(NCCOCc2ccc(Cl)cc2Cl)CC1
The Z score of the first is higher: 0.44 for the first, 0 for the second.

First: COc1cc2c(cc1OC)CN(C(=O)c1ccc(N3CCOCC3)nc1)CC2
Second: O=C(c1cncc(N2CCOCC2)c1)N1CCn2c1nc1ccccc12
The Z score of the first is lower: -0.32 for the first, 1.5 for the second.

Going from `Cc1cc2[nH]c(=O)[nH]c2cc1S(=O)(=O)NC1CCCCC1` to `O=c1[nH]c2cc(Cl)c(S(=O)(=O)Cl)cc2[nH]1`, the Z score falls from 0.69 to -7.82.

Compared with `O=c1[nH]c2cc(Br)c(S(=O)(=O)Nc3cccnc3)cc2[nH]1`, `O=C(NCCc1cn2c(n1)CCCC2)c1cccnc1` is higher in Z score: -0.54 for the first, 0.23 for the second.

Compared with `CN1C(=O)C2(CCN(C(=O)CN3C(=O)OC(C)(C)C3=O)CC2)c2ccccc21`, `Cc1c([C@@H](NCC(=O)N2CCC(C(N)=O)CC2)C(C)C)oc2ccccc12` is higher in Z score: 0.88 for the first, 1.5 for the second.

Compared with `O=C(CN(CC1CCCO1)C(=O)C1CC1(Cl)Cl)N1CCCC1` (configuration not stated), `CC(C)n1ccnc1CN1CCC[C@@](O)(CNC(=O)N2CCCCC2)CC1` is lower in Z score: 1.85 for the first, 0.65 for the second.

Compared with `Cc1cnc(C(=O)NC2CCCCCCC2)cn1`, `Cc1cc(C)c(C(=O)NCC#C[C@@H]2CCCCO2)c(C)n1` is higher in Z score: -2.33 for the first, 2.49 for the second.

First: O=C(CC1CCC(F)(F)CC1)Nc1ccc2c(c1F)CCNC2
Second: COc1ccc2nc(O)c(C(=O)Nc3ccc4c(c3F)CCNC4)cc2c1
The Z score of the first is higher: 1.83 for the first, -18.01 for the second.

First: COc1ccc2nc(O)c(CCC(=O)N3CCCC3)cc2c1
Second: CC(C)CC[C@@H](CCN1CCCC1)c1ccc(OC(C)C)cc1
The Z score of the first is higher: 3.74 for the first, -0.36 for the second.

First: CC(Cc1ccccc1Cl)C(=O)NC1CCN(C(=O)Nc2ccccc2)C1 (configuration not stated)
Second: CN1CCC(NCC[C@@H](Cc2ccccc2Cl)c2ccc(Cl)cc2)CC1
The Z score of the first is higher: 0.11 for the first, -14.93 for the second.

Compared with `CC(C)CCn1ccc(NC2CCN(C)CC2)n1`, `CC(C)CC[C@@H](CCNC1CCN(C)CC1)c1ccc(Cl)cc1` is lower in Z score: 1.91 for the first, -7.69 for the second.

Compared with `CC(C)CC[C@@H](CCNCCN(C)C)c1ccc(Cl)cc1`, `Cc1c([C@@H](NCc2ncccc2O)C(C)C)oc2ccccc12` is higher in Z score: -10.16 for the first, -8.67 for the second.

First: Cc1c(F)cccc1C(=O)N(C)Cc1cc(C2CC2)on1
Second: CC1(C(=O)Nc2n[nH]c3cc(F)ccc23)CC2CCC1O2 (configuration not stated)
The Z score of the first is lower: -0.14 for the first, 1.08 for the second.

First: CCC1CN(C(=O)NCc2cc(OC)no2)CC(C)O1 (configuration not stated)
Second: Cc1c([C@H](C)NCc2cncnc2)oc2ccccc12
The Z score of the first is higher: 2.2 for the first, 1.68 for the second.

Reference: ChEMBL document CHEMBL4888484, “Replenishing the malaria drug discovery pipeline: Screening and hit evaluation of the MMV Hit Generation Library 1 (HGL1) against asexual blood stage Plasmodium falciparum ,using a nano luciferase reporter read-out” (2022)
